Only some compounds are listed: those with a hit (about 1.2% of all), similar ones and a draw of the others.
SRC2 inh: inhibits human steroid receptor coactivator 2. Q15596. HEK293 GAL4-SRC2 luciferase reporter, luminescence. inhibition, % at 9 µM. hit rate 0.17% among 370,000. AID 651957;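 active means inhibition above the mean inhibition of all tested compounds plus 3 SD, set per campaign, cut at about 52% in these data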
COUP-TFII inh: blocks human COUP-TFII nuclear receptor | P24468 | hit rate 0.7% among 370,000 | inhibition, % at 8.6 µM | HEK293T NGFI-A luciferase reporter, luminescence;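 active means inhibition above a per-plate cutoff, mean inhibition of test wells between control levels plus 3 SD, cut at about 38% in these data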;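 further: cells cotransfected with COUP-TFII expression vector driving the NGFI-A reporter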
NR5A2 inv ag: NR5A2 inverse agonism in reporter assay; inhibition, % at 3.6 µM; hit rate 0.13% among 360,000; HEK293T StAR-luciferase reporter, LRH-1 transfected, 24 h; O00482;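 active means inhibition above the mean inhibition of all tested compounds plus 3 SD, cut at about 73% in these data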
Efflux pump mplx: blocks antifungal efflux pumps in multiplex yeast assay. S. cerevisiae Candida pump triplex, Nile Red efflux. inhibition, % at 10 µM. hit rate 0.44% among 330,000;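 active means plate passing quality check with inhibition over a set limit, or well fluorescence over plate mean plus 4 SD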;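 further: Nile Red retained in pooled yeast measured as flow cytometry median fluorescence; higher means more Nile Red kept so more efflux inhibition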
NCOA1 inh: human NCOA1 inhibition; HEK293 GAL4-SRC1 luciferase reporter, luminescence; inhibition, % at 3.6 µM; hit rate 0.12% among 360,000; AID 588354;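 active means inhibition above the campaign mean plus 3 SD, with each screening campaign given its own cutoff, cut at about 60% in these data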
SRC3 inh: inhibits human SRC3 coactivator | Q9Y6Q9 | HEK293 GAL4-SRC3 luciferase reporter, luminescence | inhibition, % at 3.6 µM | hit rate 0.17% among 360,000 | AID 588352;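 active means inhibition above a per-campaign cutoff, the mean of all compounds plus 3 SD, cut at about 60% in these data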;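 further: higher means less SRC3-driven luciferase light from the GAL4 reporter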
Yeast cmpd fluor: compound fluorescence in yeast efflux pump counter-screen; S. cerevisiae AD/pABC3, flow cytometry; fluorescence ratio to DMSO, % at 10 µM; AID 588517; shares compounds with Efflux pump mplx; hit rate 4% among 1,700;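 active means fluorescence ratio to DMSO above its plate's cutoff, the plate mean ratio plus 5 SD, cut at about 210% in these data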;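 further: unstained yeast with no Nile Red so the signal is compound autofluorescence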
CaMdr1 efflux inh: Candida Mdr1 efflux pump inhibition | shares compounds with Efflux pump mplx | S. cerevisiae AD/CaMDR1, Nile Red efflux, flow cytometry | inhibition, % at 10 µM | hit rate 1% among 1,700 | AID 588518; in the data active means inhibition above about 26%;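 further: higher means more Nile Red retained so more efflux inhibition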
CaCdr2 efflux inh: inhibitors of Candida albicans Cdr2 efflux pump; shares compounds with Efflux pump mplx; S. cerevisiae AD/CaCDR2, Nile Red retention, flow cytometry; Nile Red retention ratio vs DMSO, % at 10 µM; hit rate 4% among 1,700; AID 588520; in the data active means Nile Red retention ratio vs DMSO above about 190%;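 further: higher ratio means more blocking of Cdr2 efflux of the dye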
CaCdr1 efflux inh: Candida Cdr1 efflux pump inhibition. shares compounds with Efflux pump mplx. S. cerevisiae AD/CaCDR1, Nile Red efflux, flow cytometry. inhibition, % at 10 µM. hit rate 1% among 1,700. AID 588522;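 active means inhibition above the screen-wide mean plus twice its standard deviation, cut at about 32% in these data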
Each line names hits and unclear results; the compound was inactive in the other large screens (follow-up assays come after a bar, where shown).

O=C(Nc1ccnc(-c2cccnc2)n1)c1cccc(Cl)c1Cl	Efflux pump mplx 1.0 | Yeast cmpd fluor inactive | CaMdr1 efflux inh inactive | CaCdr2 efflux inh inactive | CaCdr1 efflux inh inactive
CCOc1ccc(S(=O)(=O)N2CCN(C(=O)c3ccncc3)CC2)cc1	Efflux pump mplx 7.4 | Yeast cmpd fluor inactive | CaMdr1 efflux inh inactive | CaCdr2 efflux inh inactive | CaCdr1 efflux inh inactive
OCCCN=C1CCCc2c1[nH]c1ccc(Cl)cc21	none
CCOC(=O)c1ccc(-c2cc(C)no2)[nH]1	Efflux pump mplx 6.5 | Yeast cmpd fluor inactive | CaMdr1 efflux inh inactive | CaCdr2 efflux inh inactive | CaCdr1 efflux inh inactive
CCCN(CC(=O)Nc1ccccc1C)C(=O)C1CC(=O)N(Cc2ccccc2)C1 (centres undefined)	none
COc1cc(/C=C2/CC/C(=C/c3ccc(O)c(OC)c3)C2=O)ccc1O	Efflux pump mplx 0.5 | Yeast cmpd fluor inactive | CaMdr1 efflux inh inactive | CaCdr2 efflux inh inactive | CaCdr1 efflux inh inactive
C[C@@]12C(=O)Nc3cc(F)c(F)cc3C(=O)N1[C@H]1c3cc(Cl)ccc3OC[C@@H]1[C@@H]2c1ccccc1	none (no result: SRC2 inh, COUP-TFII inh) | Yeast cmpd fluor inactive | CaMdr1 efflux inh inactive | CaCdr2 efflux inh inactive | CaCdr1 efflux inh inactive
COc1cc(/C=C2\SC(=S)N(NS(=O)(=O)c3ccc(C)cc3)C2=O)ccc1O	none | Yeast cmpd fluor inactive | CaMdr1 efflux inh inactive | CaCdr2 efflux inh inactive | CaCdr1 efflux inh inactive
CC(C)CCn1c(Sc2nc3ccccc3s2)nc2c1c(=O)[nH]c(=O)n2C	none
N#C/C(=C\c1ccc(N2CCCCC2)o1)C(=O)Nc1cccc(Br)c1	none
CCN=C1NN=C(c2cc(C)n(CCc3ccccc3)c2C)CS1	none (no result: Efflux pump mplx)
CCOc1ccccc1CN1CCC(Oc2ccc(C(=O)NCc3ccccn3)cc2)CC1	none (no result: Efflux pump mplx)
COc1ccc(S(=O)(=O)N2CCOC2CNC(=O)C(=O)NCc2ccccc2OC)cc1 (centres undefined)	Efflux pump mplx 1.1 | Yeast cmpd fluor inactive | CaMdr1 efflux inh inactive | CaCdr2 efflux inh inactive | CaCdr1 efflux inh inactive
Cc1ccc(C)c(OCc2cc(C(=O)N(C)Cc3nccs3)no2)c1	none | Yeast cmpd fluor inactive | CaMdr1 efflux inh inactive | CaCdr2 efflux inh inactive | CaCdr1 efflux inh inactive
CC(C)CCNC(=O)c1onc(CSc2ccccn2)c1C(=O)NCCC(C)C	Efflux pump mplx 0.6 | Yeast cmpd fluor inactive | CaMdr1 efflux inh inactive | CaCdr2 efflux inh inactive | CaCdr1 efflux inh inactive
COc1ccc(N)cc1-n1c(C)ccc1C	none
O=C(NN1C(=O)/C(=C/c2cccs2)SC1=S)c1cccnc1	none | Yeast cmpd fluor inactive | CaMdr1 efflux inh inactive | CaCdr2 efflux inh inactive | CaCdr1 efflux inh inactive
CC(C)(C)c1cc(C(F)(F)F)nc(SCCCNC(=O)c2ccco2)n1	none
Cc1[nH]c2ccccc2c1C(=O)C(C)OC(=O)c1ccc([N+](=O)[O-])o1 (centres undefined)	Efflux pump mplx 0.4 | Yeast cmpd fluor inactive | CaMdr1 efflux inh inactive | CaCdr2 efflux inh inactive | CaCdr1 efflux inh inactive
CC(C)n1cnc2c(Nc3cccc(Cl)c3)nc(NCCCO)nc21	none
O=C(Nc1ccc2nc(N3CCOCC3)sc2c1)c1cc2ccccc2o1	none (no result: Efflux pump mplx)
Cc1ccc(-n2nnnc2-c2cccs2)cc1[N+](=O)[O-]	none
COc1ccccc1CNC(=O)C(=O)NCC1OCCN1S(=O)(=O)c1ccc(Br)cc1 (centres undefined)	none | Yeast cmpd fluor inactive | CaMdr1 efflux inh inactive | CaCdr2 efflux inh inactive | CaCdr1 efflux inh inactive
Oc1ccccc1-c1cc(-c2cccc(F)c2)n[nH]1	none
CCC(Sc1nc2cc(OC)c(OC)cc2c(=O)n1CCc1ccc(OC)c(OC)c1)C(=O)NCCOC (centres undefined)	Efflux pump mplx 1.3 | Yeast cmpd fluor inactive | CaMdr1 efflux inh inactive | CaCdr2 efflux inh inactive | CaCdr1 efflux inh inactive
